# This excerpt belongs to a sample that is enriched for hits.
# YopH PTP inh: inhibitors of Yersinia enterocolitica YopH tyrosine phosphatase. fluorescence Ex485/Em525. inhibition, % (concentration not given with the values). actives 0.16% (n = 140,000). AID 898; in the data active = inhibition above about 50%
# Mtb RmlCD inh: inhibitors of Mycobacterium tuberculosis RmlC and RmlD coupled enzymes; P9WH09+P9WH11; RmlC+RmlD coupled enzyme assay, percent inhibition; primary screen in compound mixtures; inhibition, % at 3.6 µM; actives 0.03% (n = 160,000); AID 1533; in the data active = inhibition mostly above about 34%, no sharp cut-off
# Target sequence (P9WH09 whole entry, looked up): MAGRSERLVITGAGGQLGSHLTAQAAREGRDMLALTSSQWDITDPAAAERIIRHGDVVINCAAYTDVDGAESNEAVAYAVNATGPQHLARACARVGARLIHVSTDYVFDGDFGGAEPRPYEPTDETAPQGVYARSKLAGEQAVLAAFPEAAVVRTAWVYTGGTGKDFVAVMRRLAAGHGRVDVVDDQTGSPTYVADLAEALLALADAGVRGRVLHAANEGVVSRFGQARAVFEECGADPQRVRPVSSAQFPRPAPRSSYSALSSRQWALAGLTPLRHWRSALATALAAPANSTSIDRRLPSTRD
# Target sequence (P9WH11 whole entry, looked up): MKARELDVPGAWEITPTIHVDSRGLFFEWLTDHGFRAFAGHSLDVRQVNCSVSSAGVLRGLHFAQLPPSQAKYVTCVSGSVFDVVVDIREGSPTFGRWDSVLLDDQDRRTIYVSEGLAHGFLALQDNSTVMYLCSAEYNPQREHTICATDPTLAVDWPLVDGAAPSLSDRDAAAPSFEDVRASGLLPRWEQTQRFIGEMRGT
# An asterisk follows results filed as active; . = not tested or not shown.
SMILES,YopH PTP inh,Mtb RmlCD inh
COCCCNC(=O)CCCOc1ccccc1,-16,.
Nc1cc(C(F)(F)F)ccc1-n1cccc1,.,1
CC1CN(S(=O)(=O)c2cccc(C(=O)OCc3cc(=O)oc4cc(O)ccc34)c2)CC(C)O1 (centres undefined),1,64*
O=C(NN1CCOCC1)c1ccc(Cl)s1,.,7
COc1cccc(-c2nc3ccccc3s2)c1O,.,-8
O=C(CCc1nnc(-c2ccc3c(c2)OCO3)o1)NC(c1cccnc1)C(F)(F)F (centres undefined),.,7
COc1ccc(SCCC(=O)NCc2ccncc2)cc1,.,65
NC(=O)c1nn(-c2ccccc2)nc1N,4,79*
COc1cccc(-c2nc(CS(=O)(=O)CC(=O)N3CCN(C)CC3)c(C)o2)c1,-9,-11
O=C(O[C@@H]1OC2COC(=O)c3cc(O)c(O)c(O)c3-c3c(cc(O)c(O)c3O)C(=O)O[C@@H]([C@H]1O)[C@@H]2O)c1cc(O)c(O)c(O)c1,54*,.
COc1ccc(F)cc1C(=O)C1CCCN(C(=O)C2=C(C)OCCO2)C1 (centres undefined),.,-9
CCOC(=O)c1oc2ccccc2c1CSc1nnnn1-c1ccc(OC)cc1,4,-4
COC(=O)C(Cc1csc2ccc(Cl)cc12)NC(=O)c1ccc(Cl)cc1 (centres undefined),.,7
O=C(Nc1nc2ccccc2s1)c1cc(-c2ccco2)nc2ccccc12,23,37*
CC(=O)[C@@H]1[C@@H](C(=O)c2ccc(C)cc2)[C@]2(C(=O)Nc3ccccc32)[C@H]2C=Cc3cc(F)ccc3N12,27,-5
Cc1ccc(C(C[N+](=O)[O-])c2c(C)[nH]n(-c3ccccc3)c2=O)cc1 (centres undefined),83*,5
C=CCOC(=O)C1=C(C)NC(=O)NC1/C=C/c1ccccc1 (centres undefined),-41,.
Nc1ccc2c(c1)C(=O)C(=O)c1ccccc1-2,101*,2
CN(C1=C(N2CCCCC2)C(=O)c2ccccc2C1=O)c1ccccc1,8,.
Cc1ccc2c(c1)c1ncnc(N3CCC4(CC3)OCCO4)c1n2C,-33,10
Cc1ccc(NC2=C(N3CCCCC3)C(=O)c3ccccc3C2=O)cc1,76*,.
O=C(Nc1ccnc(-c2ccncc2)n1)c1ccc(Cl)cc1,.,-11
COC(=O)C1=C(C)Nc2[nH]c(=S)[nH]c(=O)c2C1c1ccc(O)cc1 (centres undefined),.,-14
CN(C1=C(NC(=O)c2ccccc2)C(=O)c2ccccc2C1=O)C1CCS(=O)(=O)C1 (centres undefined),65*,.
O=C(/C=C/c1ccc(O)cc1)c1ccc(NC2=C(N3CCCCC3)C(=O)c3ccccc3C2=O)cc1,93*,-6
SMILES,YopH PTP inh,Mtb RmlCD inh
CCOC(=O)Cn1nc(-c2ccccc2)nc1-c1ccccc1,-9,52
COc1ccc(CCNC(=O)CN2C(=O)NC(C)(c3ccc([N+](=O)[O-])cc3)C2=O)cc1 (centres undefined),.,-10
Cc1cc(C)cc(NC(=O)C2CCCN2/C=C/C(=O)C(F)(F)F)c1 (centres undefined),-23,10
Cn1c2ccccc2c(=O)n2c(=O)c3ccccc3cc12,101*,.
CCOC(=O)COc1cc(=O)n(CC)c2ccccc12,52*,-4
CCOC(=O)c1nn(-c2ccccc2)c(C#N)c1NC(=O)c1nn(CC)cc1Br,-26,.
COC(=O)c1ccc(NC(=O)C(OC)c2ccccc2)cc1 (centres undefined),.,-12
COc1ccc(-c2cc(C(F)(F)F)n3nc(C(=O)N(C)Cc4ccccc4)cc3n2)cc1OC,.,40*
O=C(CN1CCN(Cc2ccccc2)CC1)N1CCCc2c1c(=O)oc1ccc(O)cc21,18,10
CCOc1ccccc1OCC(=O)NNC(=O)Cn1cnc2c1c(=O)n(C)c(=O)n2C,.,-10
Cc1csc2ncnc(N3CCN(C(=S)Nc4ccc(F)cc4F)CC3)c12,.,15
COc1ccc(NS(=O)(=O)c2ccc(/C=C/C(=O)O)cc2)cc1S(=O)(=O)N1CCOCC1,.,-4
COc1cccc(/C=N/NC(=O)c2cc3c(OC)cccc3[nH]2)c1O,-43,69*
CC(C)[C@H](NS(=O)(=O)c1ccccc1)C(=O)OCC(=O)N1N=C(c2ccc(Cl)cc2)CC1c1ccco1 (some centres undefined),-19,-7
Cc1ccc(CSCCNC(=O)CN2C(=O)c3ccccc3S2(=O)=O)cc1,56*,.
O=C1CC(=O)N(CCc2ccccc2)C(=O)N1CCc1ccccc1,-34,10
Cc1cccc(OCCCCc2c(C)n[nH]c2C)c1,70*,-38
CC(/C=N/NC(=O)CNc1n[nH]c(=O)[nH]c1=O)c1ccccc1 (centres undefined),.,3
COC(=O)N(NC(=O)C(O)(c1ccccc1)c1ccccc1)c1ccccc1,18,7
Cc1ccc(/C=N\NC(=O)/C(=C\Nc2nccc(C)n2)NC(=O)c2ccccc2)cc1,.,-11
c1ccc(OCc2noc(CN3CCC(C4CCCCC4)C3)n2)cc1 (centres undefined),.,9
CCOC(=O)/C(C)=N/NC(=O)c1ccc([N+](=O)[O-])cc1,.,13
CCOc1ccc(NC(=O)Nc2ccc3nsnc3c2)cc1,.,5
